# Data published in PubChem BioAssay AID588458 (Sanford-Burnham Center for Chemical Genomics, 2011).
# Screen size: about 360,000 compounds; about 3,000 (0.83%) were called active. Only a selection was taken, and actives are over-represented in it overall. Values without a mark were called inactive. Cut-off read from the data, not from the text of the source: active = inhibition above about 50%; inactive = the rest.
# Target: DNA (cytosine-5)-methyltransferase 1 (Homo sapiens) (UniProt P26358)
# Assay: human DNMT1 methyltransferase inhibitors, primary screen, biochemical, molecular beacon, fluorescence, HinP1I cleavage, uHTS (AID 588458)
# Details: at 10 µM, hits give high values
# Sequence of DNA (cytosine-5)-methyltransferase 1 (Homo sapiens) (P26358 504-1616 limits assumed): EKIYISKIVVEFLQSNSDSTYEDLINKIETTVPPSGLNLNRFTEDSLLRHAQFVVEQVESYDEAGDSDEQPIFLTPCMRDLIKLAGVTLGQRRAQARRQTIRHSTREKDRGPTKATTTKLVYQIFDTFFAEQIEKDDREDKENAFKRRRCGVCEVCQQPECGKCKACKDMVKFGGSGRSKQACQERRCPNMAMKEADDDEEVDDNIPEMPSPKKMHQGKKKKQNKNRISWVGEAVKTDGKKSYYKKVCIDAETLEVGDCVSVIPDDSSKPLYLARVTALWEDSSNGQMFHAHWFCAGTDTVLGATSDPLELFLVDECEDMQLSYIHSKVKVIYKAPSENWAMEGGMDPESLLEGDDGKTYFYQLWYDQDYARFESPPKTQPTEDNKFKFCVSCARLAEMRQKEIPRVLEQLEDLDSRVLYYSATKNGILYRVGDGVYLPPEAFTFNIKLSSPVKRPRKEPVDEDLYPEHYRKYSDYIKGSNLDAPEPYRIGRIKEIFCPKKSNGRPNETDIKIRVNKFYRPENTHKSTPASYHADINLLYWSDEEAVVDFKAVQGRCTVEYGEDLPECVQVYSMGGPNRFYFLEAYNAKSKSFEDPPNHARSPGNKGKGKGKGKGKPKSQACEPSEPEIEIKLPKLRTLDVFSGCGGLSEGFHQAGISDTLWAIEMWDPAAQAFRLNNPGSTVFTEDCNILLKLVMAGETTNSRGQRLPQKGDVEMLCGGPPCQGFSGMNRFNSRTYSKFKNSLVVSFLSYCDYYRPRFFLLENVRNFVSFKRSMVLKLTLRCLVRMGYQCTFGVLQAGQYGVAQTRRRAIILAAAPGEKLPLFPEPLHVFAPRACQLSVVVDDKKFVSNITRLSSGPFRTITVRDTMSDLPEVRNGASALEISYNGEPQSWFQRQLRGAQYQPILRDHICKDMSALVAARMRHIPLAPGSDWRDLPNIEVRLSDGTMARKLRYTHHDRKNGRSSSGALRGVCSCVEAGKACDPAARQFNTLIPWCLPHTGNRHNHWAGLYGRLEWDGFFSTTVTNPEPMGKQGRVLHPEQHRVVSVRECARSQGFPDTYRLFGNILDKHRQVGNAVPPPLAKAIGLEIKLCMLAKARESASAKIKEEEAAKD
row,SMILES,inhibition (reported as % activation of signal)
1,Oc1ccc2ccc3cccc[n+]3c2c1,59% (active)
2,CC1=C(C(=O)N2CCOCC2)CC(CC(=O)NCCCN(C)C)C(=O)N1Cc1ccc(C(C)(C)C)cc1 (stereo not given),2.88%
3,CCc1ccc(NC(=O)C(=O)NNC(=O)c2cccs2)cc1,1.5%
4,NC(=O)CCC(NS(=O)(=O)c1ccc(Cl)cc1)C(=O)NCc1ccccc1Cl (stereo not given),4.11%
5,COc1cccc(-n2c(N)cc(=O)nc2SCC(=O)Nc2cc(C)on2)c1,0.03%
6,CCC(=O)Nc1ccc(-c2ccc(N3CCCCC3)nn2)cc1,-8.26%
7,CSC1=NC2(C)CCCCC2C12C=CC(=O)C=C2 (stereo not given),-0.69%
8,COc1ccc(/C=C/C(=O)OCC(=O)N2CCN(S(=O)(=O)c3ccc(C)cc3C)CC2)cc1OC,-0.56%
9,COc1cccc(/C=C2\SC(=N)N(c3ccc(F)cc3)C2=O)c1,29.4%
10,COCCn1cnnc1SCC(=O)Nc1cccc(S(=O)(=O)N2CCCCC2)c1,-1.49%
11,CC(C)(C)C(=O)N1CCC[C@@]1(CO)C(=O)O,5.81%
12,COc1cc(NC(=O)CCNC(=O)Cn2ccc3ccccc3c2=O)cc(OC)c1OC,-1.53%
13,COc1cc(C)c(C(C)C)cc1S(=O)(=O)n1ccnc1,27.6%
14,COc1ccc(NC(=O)CCCC(=O)c2ccccc2)cc1,0.13%
15,CCOC(=O)c1c(NC(=O)CSc2nccc(=O)[nH]2)sc(C)c1C,0.32%
16,COc1ccc(S(=O)(=O)N2CCC(C(=O)NCCC(=O)NCCc3cccc(F)c3)CC2)cc1,2%
17,COc1ccc2sc(-c3ccc(S(C)(=O)=O)cc3)c(-c3ccc(C(N)=O)cc3)c2c1,86.5% (active)
18,COC(=O)CC(=O)N1CCN(c2ccc(Cl)c(Cl)c2)CC1,-1.96%
19,COCCNC(=O)Nc1ccc2nc(-c3ccco3)c(-c3ccco3)nc2c1,110% (active)
20,CC(C)C[C@H](NC(=O)C1CC(=O)N(c2ccc3c(c2)OCCO3)C1)C(=O)NC1CCCC1 (stereo not given in full),-0.87%
21,Cc1ccc(-c2nn(-c3ccccc3)cc2/C=C2\SC(=S)N(CCCCCC(=O)O)C2=O)o1,87.9% (active)
22,COc1ccc(Cl)cc1S(=O)(=O)Nc1cccc(C(=O)O)c1,-3.3%
23,CC(C)(C)NC(=O)C(c1ccncc1)N(C(=O)CNC(=O)c1ccco1)c1ccc2c(c1)OCO2 (stereo not given),-1.68%
24,CC1(C)CC(=O)C(C=NCCC2=CCCCC2)=C(O)C1,6.68%
25,CC(C)(C)C(=O)N(Cc1ccccc1)c1ccccn1,-1.5%

row,SMILES,inhibition (reported as % activation of signal)
1,CCOc1ccccc1/C=c1\sc2nc(-c3ccco3)nn2c1=O,93.3% (active)
2,COc1cccc(NC(=O)CSc2nccn(-c3ccc4c(c3)OCCO4)c2=O)c1,0.94%
3,O=C1CCCC(O)=C1C=NCCc1ccccc1,60.8% (active)
4,Cc1ccc(OCC(=O)Nc2ccc(-c3nnc(-c4ccco4)o3)cc2)cc1,56% (active)
5,Cc1cc(C)cc(OCC(=O)Nc2ccc(N3CCOCC3)cc2N2CCOCC2)c1,-5.22%
6,COc1cc2c(cc1OC)C(Cc1cc(OC)c(OC)cc1[N+](=O)[O-])=NCC2,-13.1%
7,Oc1c(C(c2ccco2)N2CCC3(CC2)OCCO3)sc2ncnn12 (stereo not given),84.4% (active)
8,COc1ccc(S(=O)(=O)N2CCC(C(=O)NCCC(=O)Nc3ccccc3OC)CC2)cc1,3.13%
9,Cc1ccc(NC(=O)Cn2c(=O)n(CCC(=O)NC3CCN(Cc4ccccc4)CC3)c(=O)c3ccccc32)cc1,1.32%
10,CCOC(=O)N1CCN(Cc2nc3c(c(=O)n(C)c(=O)n3C)n2Cc2ccccc2)CC1,1.29%
11,Cc1cc(C(=O)N2CCCC2(C)C(=O)O)c(C)o1 (stereo not given),8.96%
12,Cc1ccc(N2C(=O)CC(Nc3cccc4ccccc34)C2=O)cc1 (stereo not given),-1.89%
13,CC(C)Cc1nc(Cl)c(C#N)c2c1CCC2,3.27%
14,CCc1nc2c(OCCOc3ccc(F)cc3)cccn2c1N(C)C(=O)c1ccccc1F,-4.23%
15,Cc1noc(C)c1CSCC(=O)N(CCC(C)C)c1c(N)n(Cc2ccccc2)c(=O)[nH]c1=O,-0.4%
16,CCOC(=O)C1=C(O)/C(=C/c2ccc(OCC(=O)Nc3ccc(C)cc3)cc2)N=C1C,26.9%
17,O=C(OCC(=O)N1CCCC1=O)c1cc(S(=O)(=O)N2CCOCC2)ccc1Cl,0.37%
18,CCNC(=O)C1CCCN(C(=O)c2cc(F)ccc2C)CC1 (stereo not given),58% (active)
19,C=CCn1c(=S)[nH]c2scc(-c3ccco3)c2c1=O,94.1% (active)
20,COc1cccc(CN(C)CC(=O)Nc2sc3c(c2C#N)CCC3)c1,-0.9%
21,CCc1ccc(NC(=O)CS(=O)CC(=O)NCCCc2ccccc2)cc1 (stereo not given),58.9% (active)
22,CC1(C)C2CC=C(/C=N/NC(=O)c3ccc(Cl)cc3)C1C2 (stereo not given),2.7%
23,CC(=O)c1ccc(NC(=O)CCNS(=O)(=O)c2cc(Br)cnc2N)cc1,2.08%
24,CCCn1nc(C(=O)NNC(=O)CCOc2ccccc2OCC)c2ccccc2c1=O,0.9%
25,Clc1ccccc1CSc1nnc(-c2ccco2)c(-c2ccco2)n1,92.8% (active)

row,SMILES,inhibition (reported as % activation of signal)
1,CCOc1ccc(CN2CCC(n3nccc3NC(=O)C3CC3)CC2)cc1CO,55.5% (active)
2,CSc1ncccc1C(=O)Nc1ccc(C)cn1,-0.42%
3,Cc1ccc(C(=O)NNc2ncnc3ccccc23)cc1,2.1%
4,CC(=O)N1CCN(C(=O)c2cc(-c3ccc(C)o3)nc3ccccc23)CC1,1.05%
5,COCCCC1CCN(C(=O)C2CCC(=O)N(C3CCCCCC3)C2)CC1 (stereo not given),-2.02%
6,CCOC(=O)C1(Cc2ccc(Cl)cc2)CCN(C(=O)C2=NNC(=O)CC2)CC1,-1.13%
7,CC(=O)Nc1ccc(Nc2c3ccccc3nc3ccccc23)cc1,57.2% (active)
8,C/C(=N\Nc1ccc(S(N)(=O)=O)cc1[N+](=O)[O-])c1cccs1,51% (active)
9,O=C(Nc1nnc(SCc2ccccc2Cl)s1)c1cccc([N+](=O)[O-])c1,-4.99%
10,O=c1c2cc([N+](=O)[O-])ccc2nc2n1CCC2,2.73%
11,Oc1c(C(c2cccs2)N2CCN(c3ccc(F)cc3)CC2)sc2ncnn12 (stereo not given),5.11%
12,COC(=O)COc1ccc2c(c1C)O/C(=C\c1ccco1)C2=O,-2.61%
13,CCN1C(=O)c2cccc3c(S(=O)(=O)Nc4ccccc4O)ccc1c23,-3.81%
14,Cc1ccc(S(=O)(=O)N2CCN=C2SCc2c(F)cccc2Cl)cc1,-1.13%
15,O=C(CN1C(=O)c2cccc3cccc1c23)Nc1ccccc1,6.37%
16,CN(C)/C=C(/C(=O)c1ccccc1)S(=O)(=O)c1ccc(Cl)cc1,-1.72%
17,Cc1ccc(/C=C/C(=O)Nc2cc(S(=O)(=O)N3CCCCCC3)ccc2OCC(F)(F)F)o1,-10.7%
18,COCCNC(=O)CN(Cc1ccco1)C(=O)CCC(=O)Nc1nccs1,0.73%
19,CC(C)C(=O)Nc1oc(-c2ccccc2)cc1C#N,1.41%
20,CSc1ccccc1NC(=O)C(C)N1C(=O)c2ccccc2S1(=O)=O (stereo not given),-0.34%
21,O=C(COC(=O)c1cnc(Cl)c(Cl)c1)NCc1ccco1,30.3%
22,COc1ccc(CNC(=O)C(NS(=O)(=O)c2cccc3nsnc23)C(C)C)cc1 (stereo not given),2.57%
23,NC(=O)COc1ccc(NC(=O)c2ccccc2-c2ccccc2)cc1,1.27%
24,Cc1cc(C)nc(NS(=O)(=O)c2ccc(N/C=C\C(=O)c3cccs3)cc2)n1,-0.17%
25,C=C1c2c(Cl)ccc(O)c2C(O)=C2C(=O)[C@]3(O)C(O)=C(C(N)=O)C(=O)[C@@H](N(C)C)[C@@H]3[C@@H](O)C12 (stereo not given in full),94.6% (active)
